Results published in ChEMBL document CHEMBL1961873, “Compounds: GSK PKIS; Assays: Nanosyn kinase panel” (2012).

Assays:
[1] = biological target: Rho-associated protein kinase 1 (Homo sapiens) (UniProt Q13464); settings: at 1 µM;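 note: reported values are mean percent inhibition of ROCK1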
[2] = biological target: Rho-associated protein kinase 2 (Homo sapiens) (UniProt O75116); settings: at 0.1 µM
[3] = biological target: Rho-associated protein kinase 2 (Homo sapiens) (UniProt O75116); settings: at 1 µM
[4] = biological target: Ribosomal protein S6 kinase alpha-1 (Homo sapiens) (UniProt Q15418); settings: at 0.1 µM
Sequence of Ribosomal protein S6 kinase alpha-1 (Homo sapiens) (Q15418 whole entry): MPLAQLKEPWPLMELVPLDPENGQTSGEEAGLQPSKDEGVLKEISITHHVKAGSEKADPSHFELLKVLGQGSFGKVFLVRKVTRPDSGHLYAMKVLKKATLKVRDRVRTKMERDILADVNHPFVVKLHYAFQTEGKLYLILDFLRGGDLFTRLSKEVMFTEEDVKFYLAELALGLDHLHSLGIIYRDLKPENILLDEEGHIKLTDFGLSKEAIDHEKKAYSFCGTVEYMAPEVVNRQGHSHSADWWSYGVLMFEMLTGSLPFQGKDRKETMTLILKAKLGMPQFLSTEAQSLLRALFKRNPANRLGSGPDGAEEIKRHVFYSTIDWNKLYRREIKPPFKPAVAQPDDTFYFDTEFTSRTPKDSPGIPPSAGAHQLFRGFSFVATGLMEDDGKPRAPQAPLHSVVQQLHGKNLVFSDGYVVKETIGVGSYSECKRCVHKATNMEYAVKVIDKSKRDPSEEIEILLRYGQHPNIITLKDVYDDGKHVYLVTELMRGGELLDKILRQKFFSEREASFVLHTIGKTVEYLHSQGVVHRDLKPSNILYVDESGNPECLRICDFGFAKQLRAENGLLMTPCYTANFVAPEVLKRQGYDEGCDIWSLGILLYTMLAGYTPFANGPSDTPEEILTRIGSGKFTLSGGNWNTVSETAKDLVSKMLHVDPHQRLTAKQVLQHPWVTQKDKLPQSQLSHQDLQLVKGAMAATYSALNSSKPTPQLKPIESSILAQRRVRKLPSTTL

[5] = biological target: Ribosomal protein S6 kinase alpha-1 (Homo sapiens) (UniProt Q15418); settings: at 1 µM
[6] = biological target: Ribosomal protein S6 kinase alpha-3 (Homo sapiens) (UniProt P51812); settings: at 0.1 µM
Sequence of Ribosomal protein S6 kinase alpha-3 (Homo sapiens) (P51812 whole entry): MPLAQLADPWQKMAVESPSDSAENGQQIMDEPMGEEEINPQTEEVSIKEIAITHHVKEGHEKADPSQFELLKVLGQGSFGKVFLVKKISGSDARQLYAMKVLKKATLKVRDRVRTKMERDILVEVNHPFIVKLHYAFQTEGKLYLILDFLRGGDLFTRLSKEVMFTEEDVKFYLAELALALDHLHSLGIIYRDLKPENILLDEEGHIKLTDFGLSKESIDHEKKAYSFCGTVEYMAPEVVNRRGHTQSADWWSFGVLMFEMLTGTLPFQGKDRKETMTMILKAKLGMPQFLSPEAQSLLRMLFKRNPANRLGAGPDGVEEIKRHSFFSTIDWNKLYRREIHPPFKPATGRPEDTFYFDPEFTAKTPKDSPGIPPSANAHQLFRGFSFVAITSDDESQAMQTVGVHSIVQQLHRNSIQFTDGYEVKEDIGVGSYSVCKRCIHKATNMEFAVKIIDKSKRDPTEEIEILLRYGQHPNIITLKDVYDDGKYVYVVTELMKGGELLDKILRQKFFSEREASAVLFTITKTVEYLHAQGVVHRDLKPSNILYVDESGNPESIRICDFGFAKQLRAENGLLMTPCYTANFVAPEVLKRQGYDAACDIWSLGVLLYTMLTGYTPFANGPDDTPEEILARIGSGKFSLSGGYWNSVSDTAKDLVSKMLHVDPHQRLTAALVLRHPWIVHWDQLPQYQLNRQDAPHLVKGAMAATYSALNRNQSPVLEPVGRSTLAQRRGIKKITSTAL

[7] = biological target: Ribosomal protein S6 kinase alpha-3 (Homo sapiens) (UniProt P51812); settings: at 1 µM
[8] = biological target: Ribosomal protein S6 kinase alpha-2 (Homo sapiens) (UniProt Q15349); settings: at 0.1 µM
Sequence of Ribosomal protein S6 kinase alpha-2 (Homo sapiens) (Q15349 whole entry): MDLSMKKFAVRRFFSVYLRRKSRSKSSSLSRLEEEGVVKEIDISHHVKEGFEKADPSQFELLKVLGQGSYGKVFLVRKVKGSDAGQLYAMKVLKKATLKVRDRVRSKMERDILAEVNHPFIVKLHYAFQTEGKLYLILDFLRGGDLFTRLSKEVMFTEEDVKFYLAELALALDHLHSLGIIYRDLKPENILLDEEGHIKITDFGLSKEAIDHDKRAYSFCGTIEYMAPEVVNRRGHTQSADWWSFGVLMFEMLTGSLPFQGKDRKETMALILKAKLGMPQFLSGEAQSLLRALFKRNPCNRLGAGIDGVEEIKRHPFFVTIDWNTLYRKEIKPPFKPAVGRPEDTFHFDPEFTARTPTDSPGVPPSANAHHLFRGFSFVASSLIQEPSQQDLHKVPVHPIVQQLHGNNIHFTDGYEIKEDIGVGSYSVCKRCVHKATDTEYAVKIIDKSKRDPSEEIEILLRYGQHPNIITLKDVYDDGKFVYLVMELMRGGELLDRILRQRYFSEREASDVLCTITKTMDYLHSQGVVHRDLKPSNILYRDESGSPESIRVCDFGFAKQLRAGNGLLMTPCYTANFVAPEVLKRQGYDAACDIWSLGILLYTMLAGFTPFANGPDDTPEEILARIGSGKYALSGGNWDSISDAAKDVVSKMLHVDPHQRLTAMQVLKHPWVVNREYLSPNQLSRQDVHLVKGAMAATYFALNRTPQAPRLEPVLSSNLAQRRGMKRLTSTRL

[9] = biological target: Ribosomal protein S6 kinase alpha-2 (Homo sapiens) (UniProt Q15349); settings: at 1 µM
[10] = biological target: Ribosomal protein S6 kinase alpha-6 (Homo sapiens) (UniProt Q9UK32); settings: at 0.1 µM
Sequence of Ribosomal protein S6 kinase alpha-6 (Homo sapiens) (Q9UK32 whole entry): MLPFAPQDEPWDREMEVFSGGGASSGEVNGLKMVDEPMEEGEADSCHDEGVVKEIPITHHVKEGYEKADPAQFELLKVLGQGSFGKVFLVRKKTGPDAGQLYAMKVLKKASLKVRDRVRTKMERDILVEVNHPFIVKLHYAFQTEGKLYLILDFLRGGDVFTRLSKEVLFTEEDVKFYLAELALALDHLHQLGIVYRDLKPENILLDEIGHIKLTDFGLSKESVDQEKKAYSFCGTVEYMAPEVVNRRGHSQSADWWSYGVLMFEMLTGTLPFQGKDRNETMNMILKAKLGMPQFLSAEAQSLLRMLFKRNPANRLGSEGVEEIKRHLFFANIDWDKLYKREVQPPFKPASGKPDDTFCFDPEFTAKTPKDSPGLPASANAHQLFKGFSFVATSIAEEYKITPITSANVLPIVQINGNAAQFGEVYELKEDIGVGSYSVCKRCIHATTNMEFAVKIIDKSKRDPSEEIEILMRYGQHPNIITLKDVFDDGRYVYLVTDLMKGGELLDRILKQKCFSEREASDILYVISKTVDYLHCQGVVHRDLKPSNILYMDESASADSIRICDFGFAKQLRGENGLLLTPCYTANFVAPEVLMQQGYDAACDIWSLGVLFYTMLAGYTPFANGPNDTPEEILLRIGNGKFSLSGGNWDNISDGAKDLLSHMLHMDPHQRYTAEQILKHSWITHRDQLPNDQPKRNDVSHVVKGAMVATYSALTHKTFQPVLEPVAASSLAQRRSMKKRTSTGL

[11] = biological target: Ribosomal protein S6 kinase alpha-6 (Homo sapiens) (UniProt Q9UK32); settings: at 1 µM
[12] = biological target: T1, Serine/threonine-protein kinase Sgk1 (Homo sapiens) (UniProt O00141); settings: at 0.1 µM
T1 sequence (whole entry): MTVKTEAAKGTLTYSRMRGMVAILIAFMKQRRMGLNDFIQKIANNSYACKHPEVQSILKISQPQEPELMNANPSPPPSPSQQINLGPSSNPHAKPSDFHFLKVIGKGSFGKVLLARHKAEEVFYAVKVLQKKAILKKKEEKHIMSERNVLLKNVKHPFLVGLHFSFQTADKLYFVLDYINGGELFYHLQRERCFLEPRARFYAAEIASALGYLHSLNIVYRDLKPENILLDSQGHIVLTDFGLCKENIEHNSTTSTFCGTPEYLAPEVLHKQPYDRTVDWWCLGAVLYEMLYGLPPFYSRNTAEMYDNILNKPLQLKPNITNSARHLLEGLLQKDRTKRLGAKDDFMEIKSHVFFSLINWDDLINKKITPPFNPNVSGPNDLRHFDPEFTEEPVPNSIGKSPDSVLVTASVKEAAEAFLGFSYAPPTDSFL

[13] = biological target: T1, Serine/threonine-protein kinase Sgk1 (Homo sapiens); settings: at 1 µM
[14] = biological target: T2, Serine/threonine-protein kinase Sgk2 (Homo sapiens) (UniProt Q9HBY8); settings: at 0.1 µM
T2 sequence (whole entry): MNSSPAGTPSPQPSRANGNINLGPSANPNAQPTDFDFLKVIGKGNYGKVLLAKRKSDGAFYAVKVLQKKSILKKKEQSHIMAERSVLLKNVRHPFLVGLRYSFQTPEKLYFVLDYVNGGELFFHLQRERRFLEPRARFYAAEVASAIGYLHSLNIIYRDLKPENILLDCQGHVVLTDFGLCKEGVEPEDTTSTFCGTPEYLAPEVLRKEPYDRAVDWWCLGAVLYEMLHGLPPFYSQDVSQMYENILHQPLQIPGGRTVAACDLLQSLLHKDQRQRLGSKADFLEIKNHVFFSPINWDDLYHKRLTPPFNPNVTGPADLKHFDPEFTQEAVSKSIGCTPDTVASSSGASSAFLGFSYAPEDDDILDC

[15] = biological target: T2, Serine/threonine-protein kinase Sgk2 (Homo sapiens); settings: at 1 µM
[16] = biological target: T3, Serine/threonine-protein kinase Sgk3 (Homo sapiens) (UniProt Q96BR1); settings: at 0.1 µM
T3 sequence (whole entry): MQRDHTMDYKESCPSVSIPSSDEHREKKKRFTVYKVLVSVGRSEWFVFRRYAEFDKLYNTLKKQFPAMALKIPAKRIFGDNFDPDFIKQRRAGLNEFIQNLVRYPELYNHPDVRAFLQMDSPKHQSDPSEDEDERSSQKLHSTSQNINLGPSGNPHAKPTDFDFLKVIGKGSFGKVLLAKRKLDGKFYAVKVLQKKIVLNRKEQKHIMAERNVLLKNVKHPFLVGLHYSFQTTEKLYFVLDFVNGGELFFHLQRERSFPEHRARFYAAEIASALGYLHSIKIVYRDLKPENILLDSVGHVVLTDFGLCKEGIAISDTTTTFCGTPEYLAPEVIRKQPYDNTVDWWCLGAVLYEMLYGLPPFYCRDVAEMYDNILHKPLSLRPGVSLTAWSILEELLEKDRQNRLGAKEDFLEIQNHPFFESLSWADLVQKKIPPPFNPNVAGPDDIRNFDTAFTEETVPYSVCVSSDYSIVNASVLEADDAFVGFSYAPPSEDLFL

[17] = biological target: T3, Serine/threonine-protein kinase Sgk3 (Homo sapiens); settings: at 1 µM
[18] = biological target: 5'-AMP-activated protein kinase catalytic subunit alpha-1 (Homo sapiens) (UniProt Q13131); settings: at 0.1 µM
Sequence of 5'-AMP-activated protein kinase catalytic subunit alpha-1 (Homo sapiens) (Q13131 whole entry, looked up): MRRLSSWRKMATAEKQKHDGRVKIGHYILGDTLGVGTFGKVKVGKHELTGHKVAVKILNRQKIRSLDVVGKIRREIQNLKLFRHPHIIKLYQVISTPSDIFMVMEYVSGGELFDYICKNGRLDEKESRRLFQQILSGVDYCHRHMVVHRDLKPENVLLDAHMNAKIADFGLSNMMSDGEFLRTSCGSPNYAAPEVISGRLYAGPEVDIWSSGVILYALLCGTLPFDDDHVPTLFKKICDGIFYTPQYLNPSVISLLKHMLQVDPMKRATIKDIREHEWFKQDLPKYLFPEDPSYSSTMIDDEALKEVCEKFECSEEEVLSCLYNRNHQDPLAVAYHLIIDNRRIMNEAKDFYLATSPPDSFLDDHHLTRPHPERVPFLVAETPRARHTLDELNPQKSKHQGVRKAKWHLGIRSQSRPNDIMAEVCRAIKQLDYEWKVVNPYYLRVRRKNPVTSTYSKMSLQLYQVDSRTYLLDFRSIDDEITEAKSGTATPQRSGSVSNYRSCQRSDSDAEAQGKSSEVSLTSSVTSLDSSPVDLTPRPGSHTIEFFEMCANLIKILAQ

[19] = biological target: 5'-AMP-activated protein kinase catalytic subunit alpha-1 (Homo sapiens) (UniProt Q13131); settings: at 1 µM
[20] = biological target: 5'-AMP-activated protein kinase catalytic subunit alpha-2 (Homo sapiens) (UniProt P54646); settings: at 0.1 µM;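 note: mean inhibition measured on the AMPK complex of alpha2, beta1 and gamma1 subunits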

Sequence of Rho-associated protein kinase 2 (Homo sapiens) (O75116 whole entry, looked up): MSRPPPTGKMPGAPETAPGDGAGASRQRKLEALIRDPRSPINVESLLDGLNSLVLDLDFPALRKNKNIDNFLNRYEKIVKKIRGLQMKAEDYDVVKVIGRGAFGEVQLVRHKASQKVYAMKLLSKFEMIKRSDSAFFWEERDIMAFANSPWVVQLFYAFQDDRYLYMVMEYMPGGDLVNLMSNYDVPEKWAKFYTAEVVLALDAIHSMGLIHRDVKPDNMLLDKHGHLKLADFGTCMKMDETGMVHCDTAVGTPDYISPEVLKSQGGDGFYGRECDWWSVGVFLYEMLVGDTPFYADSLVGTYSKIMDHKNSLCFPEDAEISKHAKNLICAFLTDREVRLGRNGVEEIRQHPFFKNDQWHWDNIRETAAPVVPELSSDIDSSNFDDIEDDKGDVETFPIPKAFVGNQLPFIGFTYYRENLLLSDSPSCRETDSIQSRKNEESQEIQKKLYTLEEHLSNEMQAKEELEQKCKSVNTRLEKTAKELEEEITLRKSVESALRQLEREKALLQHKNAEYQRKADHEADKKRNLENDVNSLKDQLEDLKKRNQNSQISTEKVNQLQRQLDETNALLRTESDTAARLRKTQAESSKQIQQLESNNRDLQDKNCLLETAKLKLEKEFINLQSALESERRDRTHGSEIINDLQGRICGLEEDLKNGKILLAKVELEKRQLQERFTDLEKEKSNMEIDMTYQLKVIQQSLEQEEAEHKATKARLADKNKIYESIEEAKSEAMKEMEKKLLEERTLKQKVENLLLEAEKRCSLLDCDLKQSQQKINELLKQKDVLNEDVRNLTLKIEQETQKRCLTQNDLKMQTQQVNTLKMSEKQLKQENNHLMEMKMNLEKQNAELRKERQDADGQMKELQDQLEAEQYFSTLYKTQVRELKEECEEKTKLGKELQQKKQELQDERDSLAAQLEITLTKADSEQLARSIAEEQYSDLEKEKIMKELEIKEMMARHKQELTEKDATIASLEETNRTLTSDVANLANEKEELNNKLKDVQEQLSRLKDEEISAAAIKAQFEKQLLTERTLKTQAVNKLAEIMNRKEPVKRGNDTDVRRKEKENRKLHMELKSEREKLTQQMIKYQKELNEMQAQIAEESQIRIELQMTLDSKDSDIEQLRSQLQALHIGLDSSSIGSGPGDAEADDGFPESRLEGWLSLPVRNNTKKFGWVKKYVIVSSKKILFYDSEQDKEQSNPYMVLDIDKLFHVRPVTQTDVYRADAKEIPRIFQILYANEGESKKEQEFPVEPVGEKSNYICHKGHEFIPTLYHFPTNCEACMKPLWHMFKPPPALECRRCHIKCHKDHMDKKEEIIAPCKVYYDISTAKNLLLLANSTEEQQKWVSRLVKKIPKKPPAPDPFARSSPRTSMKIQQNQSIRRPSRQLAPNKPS

SMILES: COc1ccc(-c2ccc3c(NC(=O)C4CC4)n[nH]c3n2)cc1
- inhibition [1]: -0.75%
- inhibition [2]: 1.6%
- inhibition [3]: 3.71%
- inhibition [4]: 0.22%
- inhibition [5]: 2.59%
- inhibition [6]: 1.62%
- inhibition [7]: 3%
- inhibition [8]: 1.1%
- inhibition [9]: 1.69%
- inhibition [10]: 0.83%
- inhibition [11]: 0.85%
- inhibition [12]: 1.6%
- inhibition [13]: 6%
- inhibition [14]: 1.24%
- inhibition [15]: 3.76%
- inhibition [16]: 2.58%
- inhibition [17]: 3.92%
- inhibition [18]: 1.15%
- inhibition [19]: 2.02%
- inhibition [20]: 0.53%

SMILES: CCS(=O)(=O)c1ccc(OC)c(Nc2ncc(-c3cccc(-c4ccccc4F)c3)o2)c1
- inhibition [1]: 1.4%
- inhibition [2]: 1.1%
- inhibition [3]: 1%
- inhibition [4]: 0.18%
- inhibition [5]: 1.38%
- inhibition [6]: 0.3%
- inhibition [7]: 0.84%
- inhibition [8]: 0.3%
- inhibition [9]: 2.3%
- inhibition [10]: -0.01%
- inhibition [11]: 0.75%
- inhibition [12]: 1.23%
- inhibition [13]: 0.04%
- inhibition [14]: 1.37%
- inhibition [15]: 1.29%
- inhibition [16]: -0.5%
- inhibition [17]: -0.32%
- inhibition [18]: 0.4%
- inhibition [19]: 0.95%
- inhibition [20]: 1.79%

SMILES: COc1cc(Nc2ncc3c(C)nc(-c4cccc(Oc5ccccc5)c4)n3n2)cc(OC)c1OC
- inhibition [1]: 1.17%
- inhibition [2]: 0.99%
- inhibition [3]: -0.91%
- inhibition [4]: 1.56%
- inhibition [5]: 7.14%
- inhibition [6]: 0.9%
- inhibition [7]: 8.61%
- inhibition [8]: 2.77%
- inhibition [9]: 14.4%
- inhibition [10]: 2.59%
- inhibition [11]: 13.2%
- inhibition [12]: 2.08%
- inhibition [13]: -0.71%
- inhibition [14]: 1.09%
- inhibition [15]: -2.63%
- inhibition [16]: 0.96%
- inhibition [17]: -0.95%
- inhibition [18]: 1.87%
- inhibition [19]: 13%
- inhibition [20]: 0.57%

SMILES: CCc1nccc2c1nc(-c1nonc1N)n2CC
- inhibition [1]: 11.5%
- inhibition [2]: 1.91%
- inhibition [3]: 17%
- inhibition [4]: 5.37%
- inhibition [5]: 35.2%
- inhibition [6]: 2.22%
- inhibition [7]: 15.6%
- inhibition [8]: 3.79%
- inhibition [9]: 26.9%
- inhibition [10]: -0.93%
- inhibition [11]: 0.92%
- inhibition [12]: 0.21%
- inhibition [13]: 3.23%
- inhibition [14]: 0.23%
- inhibition [15]: 9.51%
- inhibition [16]: 2.62%
- inhibition [17]: 7.73%
- inhibition [18]: 1%
- inhibition [19]: -1.23%
- inhibition [20]: -1.43%

SMILES: Cc1ccc(NC(=O)c2ccoc2)cc1-c1ccc(C(=O)NCC2CC2)cc1
- inhibition [1]: -0.4%
- inhibition [2]: 0.78%
- inhibition [3]: -1.14%
- inhibition [4]: 1.06%
- inhibition [5]: 0.4%
- inhibition [6]: -0.62%
- inhibition [7]: 0.11%
- inhibition [8]: 2%
- inhibition [9]: 1.72%
- inhibition [10]: -0.1%
- inhibition [11]: -0.14%
- inhibition [12]: 0.63%
- inhibition [13]: 0.73%
- inhibition [14]: 2.95%
- inhibition [15]: -0.89%
- inhibition [16]: 7.71%
- inhibition [17]: 3.98%
- inhibition [18]: 0.17%
- inhibition [19]: 1.06%
- inhibition [20]: -0.17%

SMILES: CCc1ccc(Oc2nccc(-c3c(-c4ccc(F)cc4)ncn3C3CCNCC3)n2)cc1
- inhibition [1]: 3.4%
- inhibition [2]: 2.09%
- inhibition [3]: 3.7%
- inhibition [4]: 2.14%
- inhibition [5]: 3.42%
- inhibition [6]: 3.03%
- inhibition [7]: 4.07%
- inhibition [8]: 3.08%
- inhibition [9]: 3.54%
- inhibition [10]: 3.18%
- inhibition [11]: 3.1%
- inhibition [12]: -1.02%
- inhibition [13]: 1.21%
- inhibition [14]: -0.69%
- inhibition [15]: 1.93%
- inhibition [16]: -0.71%
- inhibition [17]: 1.87%
- inhibition [18]: 5.5%
- inhibition [19]: 8.69%
- inhibition [20]: 5.08%

SMILES: COc1cccc(/C=N/Nc2ncnc3c2cnn3-c2cccc(OC)c2)c1
- inhibition [1]: 3.6%
- inhibition [2]: 2.65%
- inhibition [3]: 3.61%
- inhibition [4]: 1.05%
- inhibition [5]: 0.75%
- inhibition [6]: 0.86%
- inhibition [7]: 1.4%
- inhibition [8]: 1.64%
- inhibition [9]: 2.21%
- inhibition [10]: 0.2%
- inhibition [11]: 1.54%
- inhibition [12]: 1.88%
- inhibition [13]: 1.38%
- inhibition [14]: 1.32%
- inhibition [15]: 2.15%
- inhibition [16]: 2.71%
- inhibition [17]: 2.43%
- inhibition [18]: 1.52%
- inhibition [19]: 2.74%
- inhibition [20]: 5.39%

SMILES: Fc1ccc(-c2ncn(C3CCNCC3)c2-c2ccnc(Oc3ccc(F)c(F)c3)n2)cc1
- inhibition [1]: 6.19%
- inhibition [2]: 1.74%
- inhibition [3]: 5.45%
- inhibition [4]: 0.34%
- inhibition [5]: 2.83%
- inhibition [6]: -0.47%
- inhibition [7]: 1.32%
- inhibition [8]: 2.41%
- inhibition [9]: 2.42%
- inhibition [10]: 0.29%
- inhibition [11]: -0.02%
- inhibition [12]: 1.79%
- inhibition [13]: 3.94%
- inhibition [14]: 3.89%
- inhibition [15]: 3.96%
- inhibition [16]: 2.65%
- inhibition [17]: 2.26%
- inhibition [18]: 4.6%
- inhibition [19]: 5.31%
- inhibition [20]: 3.75%

SMILES: C#Cc1cccc(Nc2ncnc3ccc(OCCCCNCCS(C)(=O)=O)cc23)c1
- inhibition [1]: 2.52%
- inhibition [2]: 3.83%
- inhibition [3]: 6.92%
- inhibition [4]: 3.85%
- inhibition [5]: 5.51%
- inhibition [6]: 2.14%
- inhibition [7]: 3.87%
- inhibition [8]: 3.31%
- inhibition [9]: 4.55%
- inhibition [10]: 1.75%
- inhibition [11]: 3.55%
- inhibition [12]: 3.74%
- inhibition [13]: 5.99%
- inhibition [14]: 3.88%
- inhibition [15]: 4.33%
- inhibition [16]: 3.82%
- inhibition [17]: 4.46%
- inhibition [18]: 4.2%
- inhibition [19]: 6.4%
- inhibition [20]: 4.13%

SMILES: O=C1Nc2ccc(I)cc2C1=Cc1cc(Br)c(O)c(Br)c1
- inhibition [1]: 2.32%
- inhibition [2]: 2.42%
- inhibition [3]: 4.03%
- inhibition [4]: 0.5%
- inhibition [5]: 2.27%
- inhibition [6]: 1.27%
- inhibition [7]: 1.7%
- inhibition [8]: 2.5%
- inhibition [9]: 3.82%
- inhibition [10]: 1.37%
- inhibition [11]: 3.84%
- inhibition [12]: 0.41%
- inhibition [13]: 2.04%
- inhibition [14]: 1.05%
- inhibition [15]: 0.89%
- inhibition [16]: 3.3%
- inhibition [17]: 1.73%
- inhibition [18]: 1.53%
- inhibition [19]: 3.41%
- inhibition [20]: 6.97%

SMILES: Nc1nccc(-c2c(-c3ccc(F)cc3)ncn2C2CCC(O)CC2)n1 (stereo not given)
- inhibition [1]: 0.73%
- inhibition [2]: -1.47%
- inhibition [3]: -1.96%
- inhibition [4]: -0.24%
- inhibition [5]: 2.78%
- inhibition [6]: -0.92%
- inhibition [7]: -0.98%
- inhibition [8]: -0.62%
- inhibition [9]: 0.59%
- inhibition [10]: -0.21%
- inhibition [11]: 3.39%
- inhibition [12]: -2.26%
- inhibition [13]: -1.85%
- inhibition [14]: -3.55%
- inhibition [15]: 7.09%
- inhibition [16]: 0.34%
- inhibition [17]: 1.61%
- inhibition [18]: 3.45%
- inhibition [19]: 0.93%
- inhibition [20]: 0.71%

SMILES: Fc1ccc(-c2ncn(C3CCNCC3)c2-c2ccnc(Oc3ccc4c(c3)OCO4)n2)cc1
- inhibition [1]: 5.2%
- inhibition [2]: 4.88%
- inhibition [3]: 8.46%
- inhibition [4]: 1.84%
- inhibition [5]: 3.67%
- inhibition [6]: -0.4%
- inhibition [7]: 2.18%
- inhibition [8]: 2.81%
- inhibition [9]: 4.39%
- inhibition [10]: 0.63%
- inhibition [11]: 3.03%
- inhibition [12]: 3.72%
- inhibition [13]: 3.6%
- inhibition [14]: 2.63%
- inhibition [15]: 3.07%
- inhibition [16]: 6.26%
- inhibition [17]: 4.11%
- inhibition [18]: 2.72%
- inhibition [19]: 3.99%
- inhibition [20]: 3.86%
